Calls of active or inactive are those of the source.
Assays:
[1] = tested on: Plasmodium falciparum Sir2 (PF13_0152, Sir2A); assay: pfSir2 binders on small-molecule microarrays, primary screen, biochemical, small-molecule microarray, 635 nm fluorescence (AID 1098); conditions: small-molecule microarray binding, fluorescence 635 nm; higher = more signal;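 further: score merges spot fluorescence intensity with its signal-to-noise ratio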
[2] = small-molecule microarray binders of probe aDKK1, primary screen, biochemical, biotinylated probe, 635/667 nm fluorescence (AID 1099); conditions: higher = more signal;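 further: score merges 667nm spot fluorescence with signal to noise across triplicate slides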
[3] = small-molecule microarray binders of probe aCHRDL2, primary screen, biochemical, biotinylated probe, 635/667 nm fluorescence (AID 1100); conditions: higher = more signal
[4] = splicing luciferase reporter signal modulators, primary screen, spliceosome inhibition project, cell-based, HEK293, splice +/- reporter (AID 1101); conditions: luminescence, 24 h, higher = more signal, called active from +8 up or from −8 down;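 further: HEK293 cells carrying a splicing-competent luciferase reporter gene; test concentration not given here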
[5] = molecular target: Fibroblast growth factor 10 (Homo sapiens) (UniProt O15520); assay: FGF10 binders on small-molecule microarrays, primary screen, biochemical, small-molecule microarray, 635 nm fluorescence (AID 1102); conditions: FGF10 binding, fluorescence 635 nm, higher = more signal
Chain of Fibroblast growth factor 10 (Homo sapiens) (O15520 whole entry, looked up): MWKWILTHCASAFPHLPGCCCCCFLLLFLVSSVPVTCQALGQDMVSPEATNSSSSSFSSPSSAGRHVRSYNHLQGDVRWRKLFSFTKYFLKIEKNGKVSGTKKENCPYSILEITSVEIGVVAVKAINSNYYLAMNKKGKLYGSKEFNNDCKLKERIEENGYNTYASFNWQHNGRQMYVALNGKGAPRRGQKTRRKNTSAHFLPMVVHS

[6] = tested on: glycogen synthase kinase-3 (GSK3A per assay name; protocol says GSK3B); assay: GSK3 binders on small-molecule microarrays, primary screen, biochemical, small-molecule microarray, 635 nm fluorescence, GSK3A (AID 1103); conditions: small-molecule microarray binding, fluorescence 635 nm; higher = more signal; further: the record names both GSK3A and GSK3B
[7] = molecular target: Epidermal growth factor receptor (Homo sapiens) (UniProt P00533); assay: EGFR binders on small-molecule microarrays, primary screen, biochemical, small-molecule microarray, 635 nm fluorescence (AID 1104); conditions: EGFR binding, higher = more signal;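 further: score merges 667 nm emission intensity with spot signal to noise over triplicate slides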
Chain of Epidermal growth factor receptor (Homo sapiens) (P00533 whole entry, looked up): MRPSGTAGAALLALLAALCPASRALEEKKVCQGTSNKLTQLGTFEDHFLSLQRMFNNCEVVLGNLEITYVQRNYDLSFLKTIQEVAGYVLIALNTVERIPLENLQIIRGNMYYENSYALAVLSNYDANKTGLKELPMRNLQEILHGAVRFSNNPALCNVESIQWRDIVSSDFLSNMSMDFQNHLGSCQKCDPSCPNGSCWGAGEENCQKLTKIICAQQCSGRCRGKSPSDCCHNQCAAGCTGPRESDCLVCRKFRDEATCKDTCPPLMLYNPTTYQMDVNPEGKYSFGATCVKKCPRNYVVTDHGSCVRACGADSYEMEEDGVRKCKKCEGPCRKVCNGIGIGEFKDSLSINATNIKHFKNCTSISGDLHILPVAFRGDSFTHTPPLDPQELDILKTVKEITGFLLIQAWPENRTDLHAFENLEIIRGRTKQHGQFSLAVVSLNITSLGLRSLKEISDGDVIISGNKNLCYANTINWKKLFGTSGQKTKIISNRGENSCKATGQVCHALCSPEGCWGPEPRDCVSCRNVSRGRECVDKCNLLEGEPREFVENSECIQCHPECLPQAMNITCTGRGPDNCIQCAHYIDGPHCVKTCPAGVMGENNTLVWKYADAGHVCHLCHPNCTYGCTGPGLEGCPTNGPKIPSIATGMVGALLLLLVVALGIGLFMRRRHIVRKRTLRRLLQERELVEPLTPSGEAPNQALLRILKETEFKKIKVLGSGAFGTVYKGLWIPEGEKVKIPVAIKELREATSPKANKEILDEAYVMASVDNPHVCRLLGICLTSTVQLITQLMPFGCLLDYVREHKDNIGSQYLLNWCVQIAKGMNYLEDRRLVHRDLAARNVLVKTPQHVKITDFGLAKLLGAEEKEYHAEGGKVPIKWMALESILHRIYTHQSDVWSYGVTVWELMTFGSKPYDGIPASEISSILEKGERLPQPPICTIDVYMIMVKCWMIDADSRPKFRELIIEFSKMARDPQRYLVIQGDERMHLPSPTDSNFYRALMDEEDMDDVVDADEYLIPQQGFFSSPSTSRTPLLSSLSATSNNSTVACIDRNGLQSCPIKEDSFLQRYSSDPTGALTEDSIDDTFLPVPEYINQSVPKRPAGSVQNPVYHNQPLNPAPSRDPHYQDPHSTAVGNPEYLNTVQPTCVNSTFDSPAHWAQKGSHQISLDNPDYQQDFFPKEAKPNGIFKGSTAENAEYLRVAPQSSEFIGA

[8] = molecular target: Follistatin-related protein 3 (Homo sapiens) (UniProt O95633); assay: FSTL3 binders on small-molecule microarrays, primary screen, biochemical, small-molecule microarray, 635 nm fluorescence (AID 1105); conditions: FSTL3 binding, higher = more signal;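 further: score merges emission near 667 nm and signal to noise per printed spot across three slides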
Chain of Follistatin-related protein 3 (Homo sapiens) (O95633 whole entry, looked up): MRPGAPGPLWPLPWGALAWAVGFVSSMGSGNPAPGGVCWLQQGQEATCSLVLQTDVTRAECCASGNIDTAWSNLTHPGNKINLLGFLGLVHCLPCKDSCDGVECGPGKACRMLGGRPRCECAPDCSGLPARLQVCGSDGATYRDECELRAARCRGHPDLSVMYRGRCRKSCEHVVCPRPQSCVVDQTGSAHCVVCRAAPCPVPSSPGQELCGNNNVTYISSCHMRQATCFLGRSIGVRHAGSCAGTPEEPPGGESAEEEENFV

[9] = molecular target: Dickkopf-related protein 1 (Homo sapiens) (UniProt O94907); assay: DKK1 binders on small-molecule microarrays, primary screen, biochemical, small-molecule microarray, 635 nm fluorescence scan (AID 1106); conditions: DKK1 binding, higher = more signal;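 further: score merges emission near 667 nm with signal to noise over three replicate slides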
Chain of Dickkopf-related protein 1 (Homo sapiens) (O94907 whole entry, looked up): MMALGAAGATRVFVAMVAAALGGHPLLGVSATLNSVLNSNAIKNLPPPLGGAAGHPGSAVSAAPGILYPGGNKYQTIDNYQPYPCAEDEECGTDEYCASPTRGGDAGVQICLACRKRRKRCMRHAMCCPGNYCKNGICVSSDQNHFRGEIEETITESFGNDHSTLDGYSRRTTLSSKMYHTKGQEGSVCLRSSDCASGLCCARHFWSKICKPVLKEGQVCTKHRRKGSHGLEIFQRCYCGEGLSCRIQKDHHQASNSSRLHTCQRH

[10] = tested on: Inhibin beta A chain (activin A); assay: INHBA (activin A) binders on microarrays, primary screen, biochemical, small-molecule microarray, 635 nm fluorescence scan (AID 1107); conditions: small-molecule microarray binding, higher = more signal;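 further: mouse activin A protein probed at 4.33 µg/mL on printed slides; score merges bound-protein fluorescence near 667 nm with spot signal-to-noise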
[11] = tested on: Human papillomavirus type 1a protein E7 (residues 44-93); assay: HPV1a E7 fragment binders on microarrays, primary screen, biochemical, small-molecule microarray, residues 44-93, 635 nm fluorescence (AID 1108); conditions: small-molecule microarray binding, fluorescence 635 nm; higher = more signal;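 further: E7 fragment applied at 1 µg/mL in TBST for 1 h at 4 C; score combines spot fluorescence with its signal to noise ratio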
[12] = modulators of HCV replicon luciferase signal, primary screen, HCV replication inhibitor project, Huh7 cells, luciferase reporter (AID 1109); conditions: 48 h, higher = more signal;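 further: huh7 hepatoma cells harbouring a luciferase neomycin HCV replicon reporter; luciferase luminescence as measure of HCV replicon replication; test concentration not given here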
[13] = molecular target: Left-right determination factor 2 (Homo sapiens) (UniProt O00292); assay: LEFTY2 binders on small-molecule microarrays, primary screen, biochemical, small-molecule microarray, 635 nm fluorescence scan (AID 1110); conditions: LEFTY2 binding, higher = more signal
Chain of Left-right determination factor 2 (Homo sapiens) (O00292 whole entry, looked up): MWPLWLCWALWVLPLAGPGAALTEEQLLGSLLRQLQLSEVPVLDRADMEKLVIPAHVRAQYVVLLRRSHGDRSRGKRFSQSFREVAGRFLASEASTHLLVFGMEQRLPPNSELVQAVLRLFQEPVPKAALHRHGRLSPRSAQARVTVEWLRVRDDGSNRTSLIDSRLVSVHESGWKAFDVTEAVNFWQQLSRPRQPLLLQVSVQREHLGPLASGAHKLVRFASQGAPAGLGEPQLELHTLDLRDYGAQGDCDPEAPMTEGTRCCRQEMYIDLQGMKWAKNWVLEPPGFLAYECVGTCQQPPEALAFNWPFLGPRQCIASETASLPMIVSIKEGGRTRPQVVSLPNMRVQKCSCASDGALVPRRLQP

[14] = molecular target: Calmodulin-1 (Homo sapiens) (UniProt P0DP23); assay: CALM1 binders on microarrays, EGTA buffer, profiling panel, biochemical, small-molecule microarray, Cy5-labelled CALM1 (AID 1111); conditions: Cy5-CALM1 binding fluorescence, higher = more signal;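 further: labelled calmodulin applied in Tris saline Tween buffer holding calcium plus EGTA and DTT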
[15] = molecular target: Calmodulin-1 (Homo sapiens) (UniProt P0DP23); assay: calcium-bound CALM1 binders on microarrays, profiling panel, artefact control for SMM control-protein annotation, biochemical, small-molecule microarray, Cy5-labelled CALM1, plus calcium (AID 1112); conditions: Cy5-CALM1 binding fluorescence, higher = more signal;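 further: score merges spot fluorescence with signal to noise from triplicate slides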
[16] = small-molecule microarray binders of probe aWnt5a, primary screen, biochemical, biotinylated probe, 635/667 nm fluorescence (AID 1113); conditions: higher = more signal;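 further: score merges 667 nm fluorescence intensity with signal-to-noise per printed feature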
[17] = small-molecule microarray binders of probe aShh, primary screen, biochemical, biotinylated probe, 635/667 nm fluorescence (AID 1114); conditions: higher = more signal;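 further: probe is biotin-labelled aShh protein from a stem cell growth factor screen; measures binding of labelled protein to compounds printed on the slide; score merges feature fluorescence at 667 nm with signal-to-noise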
[18] = small-molecule microarray binders of probe aNog, primary screen, biochemical, biotinylated probe, 635/667 nm fluorescence (AID 1115); conditions: higher = more signal;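 further: probe is biotinylated aNog protein used at 0.15 µg/mL for 1 h at 4 C; z-score combines 667 nm fluorescence of each spot with its signal to noise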
[19] = molecular target: Torsin-1A-interacting protein 1 (Homo sapiens) (UniProt Q5JTV8); assay: LAP1 binders from COS7 cell lysate, primary screen, small-molecule microarray, 635/667 nm fluorescence (AID 1116); conditions: COS7-hLAP1 lysate binding, 635 nm fluorescence, higher = more signal
Chain of Torsin-1A-interacting protein 1 (Homo sapiens) (Q5JTV8 whole entry, looked up): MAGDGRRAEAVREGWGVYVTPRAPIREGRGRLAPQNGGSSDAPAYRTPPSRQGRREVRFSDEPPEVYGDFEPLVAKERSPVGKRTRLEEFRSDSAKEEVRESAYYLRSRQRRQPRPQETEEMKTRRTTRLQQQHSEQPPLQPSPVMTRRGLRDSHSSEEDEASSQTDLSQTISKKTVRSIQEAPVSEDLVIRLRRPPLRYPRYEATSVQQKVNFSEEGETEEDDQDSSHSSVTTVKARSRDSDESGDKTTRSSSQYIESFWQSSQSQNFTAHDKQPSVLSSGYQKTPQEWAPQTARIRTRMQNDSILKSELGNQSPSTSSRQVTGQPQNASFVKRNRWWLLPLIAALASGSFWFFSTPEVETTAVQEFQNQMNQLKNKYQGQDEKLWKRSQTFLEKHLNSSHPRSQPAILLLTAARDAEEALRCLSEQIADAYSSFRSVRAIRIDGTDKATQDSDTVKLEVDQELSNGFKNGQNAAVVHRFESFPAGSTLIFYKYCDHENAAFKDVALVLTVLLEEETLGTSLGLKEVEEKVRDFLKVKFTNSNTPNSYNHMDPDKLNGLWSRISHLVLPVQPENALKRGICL

[20] = molecular target: Alpha-bungarotoxin (Bungarus multicinctus) (UniProt P60615); assay: alpha-bungarotoxin binders on microarray, profiling panel, artefact control for SMM control protein annotation, biochemical, small-molecule microarray, Alexa647 label, 635/667 nm fluorescence (AID 1117); conditions: alpha-BTX-A647 binding fluorescence, higher = more signal
Chain of Alpha-bungarotoxin (Bungarus multicinctus) (P60615 whole entry, looked up): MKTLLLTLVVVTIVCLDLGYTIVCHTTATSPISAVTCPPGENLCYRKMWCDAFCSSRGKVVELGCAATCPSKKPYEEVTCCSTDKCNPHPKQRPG

SMILES	composite z-score [1]	composite z-score [2]	composite z-score [3]	z-score [4]	composite z-score [5]	composite z-score [6]	composite z-score [7]	composite z-score [8]	composite z-score [9]	composite z-score [10]	composite z-score [11]	z-score [12]	composite z-score [13]	composite z-score [14]	composite z-score [15]	composite z-score [16]	composite z-score [17]	composite z-score [18]	composite z-score [19]	composite z-score [20]
COc1ccc(C#Cc2ccc3c(c2)[C@]2(C(=O)N3)[C@H](c3ccc(O)cc3)N3[C@H](c4ccccc4)[C@H](c4ccccc4)OC(=O)[C@H]3[C@@H]2C(N)=O)cc1	0.348	-0.0576	0.698	6.64 (inactive)	-0.425	-0.381	-1.06	-1.08	-0.67	0.227	0.53	-1.68	-1.07	0.0315	1.03	-0.136	0.0735	0.482	-0.203	0.997
C=C(COC)C(=O)CC[C@H](OC(=O)c1cccnc1)c1cccc(OCCO)c1	0.935	0.706	0.169	-0.686 (inactive)	1.09	0.538	0.041	0.431	0.994	1.23	-0.298	-0.87	0.203	-0.638	-0.282	0.506	0.841	0.958	1.49	-0.923
C=CCNC(=O)[C@H]1[C@@H]2C(=O)O[C@@H](c3ccccc3)[C@@H](c3ccccc3)N2[C@@H](c2ccccc2OCCO)[C@]12C(=O)N(C(=O)OCCOC)c1ccc(C#CCCO)cc12	0.745	1.73	0.981	-0.485 (inactive)	1.35	1.2	0.843	1.24	0.983	1.01	0.188	-2.5	1.06	1.78	1.08	0.0722	0.715	1.23	0.985	0.581
C#CCOc1ccc(C[C@H]2C(=O)O[C@H](Cc3ccccc3)[C@H](/C=C/C3CC3)N2CC#C)cc1	1.32	-0.162	-0.0338	-1.18 (inactive)	-0.425	-0.526	-0.925	-0.566	-0.175	0.809	-0.462	-2.14	-0.36	-0.491	-0.685	-0.176	-0.153	-0.433	0.204	0.0192
CC(C)(C)OC(=O)CC[C@@]12N=C(c3ccc(OCCCO)cc3)O[C@@H]1c1ccccc1N(Cc1ccccc1)C2=O	0.727	0.692	1.05	-0.00084 (inactive)	0.732	1.19	-0.244	0.51	0.117	1.14	-0.0568	-2.38	-0.202	0.61	0.621	-0.0327	0.138	0.943	0.786	1.36
CC(C)C[C@@H]1NC(=O)[C@H]2C[C@@H](C(=O)NCCCC[N+](C)(C)C)[C@@H](c3cccc(OCCO)c3)N2C1=O	0.812	0.0877	-0.409	-1.02 (inactive)	0.756	-0.285	0.0727	0.965	1.23	-0.125	-1.55	-1.48	0.673	-0.144	0.75	-0.148	-0.0722	0.327	1.19	-0.491
NCCCCCNC(=O)[C@H]1C[C@H]2C(=O)NCC(=O)N2[C@H]1c1ccc(O)cc1	1.02	0.154	0.212	-0.25 (inactive)	1.37	1.31	0.383	1.07	1.74	0.324	0.861	0.245	1.49	1.53	0.954	-0.0981	-0.206	-0.216	0.712	2.71
O=C(NCC(F)(F)F)[C@@H]1c2ccccc2C(=O)N(C2Cc3ccccc3C2)[C@H]1c1ccc(CO)cc1	0.23	0.621	0.715	-0.658 (inactive)	-0.691	-0.605	-0.621	-0.584	-0.808	1.03	-1.07	-0.561	-1.21	0.342	1.14	-0.129	0.267	0.109	0.179	-1.22
C=CCC1(CC=C)C[C@H]2CO[C@H](c3ccc(OC)cc3)N2C1=O	0.695	-0.17	0.317	-0.512 (inactive)	-0.193	-0.217	0.291	0.576	0.917	1.55	-0.107	0.805	0.447	-1.56	-2.31	-0.124	-0.271	-0.0887	0.656	0.278
[N-]=[N+]=NCc1ccccc1C[C@@]1(C(=O)NCc2ccccc2)N=C(c2ccc(OCCCO)cc2)O[C@@H]1c1ccccc1	0.92	0.928	1.12	-1.4 (inactive)	0.185	0.6	-0.471	-0.159	-0.373	0.661	0.212	-3.05	-0.592	1.43	1.21	0.0761	0.0644	0.868	0.595	0.732
CCCCCN1CC=CC23O[C@@H]4/C=C\CCC(C)OC(=O)C4[C@H]2C(=O)N(CCCO)[C@@H]3C1=O (stereo not given in full)	0.936	-0.212	0.183	-0.246 (inactive)	-0.753	-0.723	-1.36	-1.24	-0.543	0.797	-0.93	-0.333	-1.15	-1.35	0.0216	-0.194	-0.2	-0.0511	1.99	2.69

From PubChem BioAssay
